5 molecules from PubChem BioAssay can be followed below.

Calls of active or inactive are those of the source.

For one assay, the target named is Albumin (Bos taurus) (UniProt P02769). Description: compounds binding labelled BSA control protein – biochemical, small-molecule microarray, Alexa647 label, 635/667 nm fluorescence, artefact control for SMM control protein annotation, profiling panel (AID 1118).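 Also: score merges 667 nm emission intensity and signal-to-noise per printed compound spot.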 To be noted: BSA-A647 binding, fluorescence 635 nm, higher = more signal.
Assay [1] can be described thus: probe aXIP binding to arrayed compounds – biochemical, NeuroSMM set, 635/667 nm fluorescence, primary screen (AID 1119).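 Also: probe is the protein aXip251-270 applied at 1 µg/mL to compound-printed slides; binding of probe to printed compounds measured as 667 nm fluorescence plus signal to noise.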 The following applies: small-molecule microarray, higher = more signal, called active from +8 up or from −8 down.
Assay [2] in a line: probe aNOTCH3 binding on compound microarray – biochemical, small-molecule microarray, 635/667 nm fluorescence, primary screen (AID 1120).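 Also: probe is a biotin-tagged antibody raised against NOTCH3 rather than NOTCH3 protein; score merges spot fluorescence near 667 nm with spot signal to noise.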 To be noted: higher = more signal.
Assay [3] in a line: probe aNOTCH2 binding on compound microarray – biochemical, small-molecule microarray, 635/667 nm fluorescence, primary screen (AID 1121).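 Also: score merges feature fluorescence read at 667 nm with its signal to noise.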 The following applies: higher = more signal.
Assay [4] deals with Carbonic anhydrase 2 (Homo sapiens) (UniProt P00918). Description: compounds binding carbonic anhydrase 2 – biochemical, small-molecule microarray, Alexa647-labelled CAII, profiling panel (AID 1122). The following applies: CAII-A647 binding fluorescence, higher = more signal.
Assay [5] can be described thus: COS7 lysate on small-molecule microarray, probe aHis, 635 nm (AID 1123).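 Also: z-score combines 667nm fluorescence intensity with signal-to-noise per printed compound spot.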 To be noted: COS7 cell lysate, fluorescence, higher = more signal.
The nature of assay [6]: probe aLAP1 signal on lysate-treated microarray – cell lysate, small-molecule microarray, COS7 lysate, primary screen (AID 1124).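 Also: lysate comes from COS7 cells expressing LAP1 and is applied at 0.3 µg/mL; score merges spot fluorescence near 667 nm with signal-to-noise over triplicate slides.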 The following applies: probe aLAP1, fluorescence, higher = more signal.
Another assay deals with Sam68 (KHDRBS1). Description: compounds binding KHDRBS1 protein – biochemical, small-molecule microarray, 635 nm fluorescence, primary screen (AID 1125).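 Also: score merges 667 nm channel intensity with signal to noise over triplicate slides.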 The following applies: higher = more signal.
Assay [7] has as its system Chordin-like protein 2 (CHRDL2). Description: compounds binding chordin-like 2 – biochemical, small-molecule microarray, 635 nm fluorescence, primary screen (AID 1126).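 Also: printed compound slides probed with Chrdl2 protein at 4 µg/mL for 1 h at 4 C; score merges 667 nm emission intensity with signal to noise over three replicate slides.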 The following applies: fluorescence 635 nm, higher = more signal.
Assay [8] deals with Concanavalin-A (Canavalia ensiformis) (UniProt P02866). In words: compounds binding concanavalin A lectin – biochemical, small-molecule microarray, Alexa647 label, 635 nm, artefact control for SMM control protein annotation, primary screen (AID 1127).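 Also: z combines 667 nm emission intensity with signal-to-noise across three replicate slides.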 The following applies: ConA-A647 binding fluorescence, higher = more signal.
The nature of assay [9]: compounds binding Alexa647 anti-His antibody – biochemical, small-molecule microarray, 635 nm fluorescence, artefact control for SMM control protein annotation, primary screen (AID 1128).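 Also: score merges feature fluorescence with signal-to-noise for each printed compound spot.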 To be noted: higher = more signal.
For assay [10], the system named is Human papillomavirus type 1a E7 protein (residues 1-88). Description: HPV1a E7 small-molecule binders, primary screen, biochemical, small-molecule microarray, residues 1-88, 635 nm (AID 1129). The following applies: small-molecule microarray binding, fluorescence 635 nm; higher = more signal.
The target of assay [11] is Focal adhesion kinase 1 (Homo sapiens) (UniProt Q05397). Description: PTK2 protein binding on printed compound slides – biochemical, small-molecule microarray, 635/667 nm fluorescence, BSA, DTT, primary screen (AID 1130).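 Also: composite of spot emission at 667 nm and signal to noise over triplicate slides.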 To be noted: 635 nm fluorescence, higher = more signal.
Assay [12] relates to Fibrinogen (Alexa647-labelled). In words: Alexa647-fibrinogen binding to printed small molecules – biochemical, small-molecule microarray, 635/667 nm fluorescence, artefact control for SMM control-protein annotation, profiling panel (AID 1131).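 Also: z-score merges 667 nm fluorescence with per-spot signal-to-noise over triplicate slides.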 The following applies: fibrinogen-A647 binding fluorescence, higher = more signal.
Assay [13] has as its target Follistatin (Homo sapiens) (UniProt P19883). Description: FST protein binding to printed compounds – biochemical, small-molecule microarray, 635/667 nm fluorescence, primary screen (AID 1132). To be noted: 635 nm fluorescence, higher = more signal.
Assay [14] addresses Fibroblast growth factor 2 (Homo sapiens) (UniProt P09038). In words: basic fibroblast growth factor binding to printed compounds – biochemical, small-molecule microarray, 635/667 nm fluorescence, primary screen (AID 1133). To be noted: FGF2, fluorescence 635/667, higher = more signal.
The nature of assay [15]: JC-1 mitochondrial potential readout, lung cancer cells – cell-based, A549, JC-1 fluorescence, basal, 24 h, 100 nL, profiling panel (AID 1138).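 Also: A549 lung adenocarcinoma cells under basal conditions with no added stimulus; test concentration not given here.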 The following applies: higher = more signal.
For a further assay, the system named is Lefty1. In words: Lefty1 protein binding to printed compounds – biochemical, small-molecule microarray, 635/667 nm fluorescence, primary screen (AID 1139). To be noted: fluorescence 635/667, higher = more signal.
The subject of assay [16] is wheat germ agglutinin (Triticum aestivum), Alexa647-labelled. In words: Alexa647-WGA lectin binding to printed small molecules – biochemical, small-molecule microarray, 635/667 nm fluorescence, artefact control for SMM control-protein annotation, profiling panel (AID 1140).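 Also: score merges 667 nm feature emission with signal to noise over triplicate slides.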 To be noted: WGA-A647 binding, 635 nm fluorescence, higher = more signal.
Assay [17] addresses Luciferin 4-monooxygenase (Photinus pyralis) (UniProt P08659). In words: inhibition of purified Photinus pyralis luciferase – biochemical, luminescence, purified enzyme, 2006 set, primary screen (AID 1141).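 Also: cell-free assay with purified firefly luciferase at 100 ng per well in PBS; test concentration not given here.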 The following applies: purified firefly luciferase, SteadyGlo luminescence, 30 min; higher = more signal, called active from +8 up or from −8 down.

Sequence of Luciferin 4-monooxygenase (Photinus pyralis) (P08659 whole entry, looked up): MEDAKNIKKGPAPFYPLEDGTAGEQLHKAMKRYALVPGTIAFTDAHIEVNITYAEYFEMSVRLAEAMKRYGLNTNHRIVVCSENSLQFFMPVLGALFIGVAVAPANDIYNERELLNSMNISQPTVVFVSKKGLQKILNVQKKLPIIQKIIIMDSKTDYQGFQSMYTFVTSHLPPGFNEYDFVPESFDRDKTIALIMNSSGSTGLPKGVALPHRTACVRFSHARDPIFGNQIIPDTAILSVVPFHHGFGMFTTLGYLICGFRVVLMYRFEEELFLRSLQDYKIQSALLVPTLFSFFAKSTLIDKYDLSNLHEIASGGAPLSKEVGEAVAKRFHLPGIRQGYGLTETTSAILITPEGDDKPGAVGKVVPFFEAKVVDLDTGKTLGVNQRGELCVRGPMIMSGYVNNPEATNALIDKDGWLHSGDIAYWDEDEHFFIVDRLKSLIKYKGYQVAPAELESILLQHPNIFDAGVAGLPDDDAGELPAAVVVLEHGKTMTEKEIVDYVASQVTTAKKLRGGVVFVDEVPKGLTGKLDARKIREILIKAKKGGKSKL
Sequence of Focal adhesion kinase 1 (Homo sapiens) (Q05397 whole entry, looked up): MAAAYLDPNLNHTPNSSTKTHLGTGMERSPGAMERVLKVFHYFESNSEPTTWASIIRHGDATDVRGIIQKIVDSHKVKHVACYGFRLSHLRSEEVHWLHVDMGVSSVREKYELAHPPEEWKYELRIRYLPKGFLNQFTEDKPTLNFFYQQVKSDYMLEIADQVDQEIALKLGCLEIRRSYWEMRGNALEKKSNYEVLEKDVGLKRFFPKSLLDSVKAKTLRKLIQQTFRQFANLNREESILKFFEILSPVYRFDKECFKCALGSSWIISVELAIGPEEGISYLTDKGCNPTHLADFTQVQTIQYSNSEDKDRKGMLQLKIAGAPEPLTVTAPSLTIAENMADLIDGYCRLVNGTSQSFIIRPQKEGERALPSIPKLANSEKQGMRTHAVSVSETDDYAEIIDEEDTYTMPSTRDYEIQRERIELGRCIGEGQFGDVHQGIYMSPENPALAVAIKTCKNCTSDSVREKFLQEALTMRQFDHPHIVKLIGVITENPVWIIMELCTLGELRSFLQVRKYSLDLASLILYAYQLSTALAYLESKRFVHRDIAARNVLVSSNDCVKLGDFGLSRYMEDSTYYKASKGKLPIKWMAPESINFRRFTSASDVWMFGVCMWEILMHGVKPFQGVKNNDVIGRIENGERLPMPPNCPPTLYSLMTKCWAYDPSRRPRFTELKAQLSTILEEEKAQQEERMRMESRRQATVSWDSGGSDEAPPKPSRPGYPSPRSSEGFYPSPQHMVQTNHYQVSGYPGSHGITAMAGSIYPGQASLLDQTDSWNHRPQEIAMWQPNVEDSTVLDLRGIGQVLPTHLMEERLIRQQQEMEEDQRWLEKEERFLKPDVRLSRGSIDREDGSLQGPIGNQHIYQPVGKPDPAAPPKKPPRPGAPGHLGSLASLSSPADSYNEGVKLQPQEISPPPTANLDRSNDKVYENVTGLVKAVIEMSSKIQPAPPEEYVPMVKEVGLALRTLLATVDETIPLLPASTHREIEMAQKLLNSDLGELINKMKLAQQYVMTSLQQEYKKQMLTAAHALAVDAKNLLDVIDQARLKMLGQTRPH
Sequence of Follistatin (Homo sapiens) (P19883 whole entry, looked up): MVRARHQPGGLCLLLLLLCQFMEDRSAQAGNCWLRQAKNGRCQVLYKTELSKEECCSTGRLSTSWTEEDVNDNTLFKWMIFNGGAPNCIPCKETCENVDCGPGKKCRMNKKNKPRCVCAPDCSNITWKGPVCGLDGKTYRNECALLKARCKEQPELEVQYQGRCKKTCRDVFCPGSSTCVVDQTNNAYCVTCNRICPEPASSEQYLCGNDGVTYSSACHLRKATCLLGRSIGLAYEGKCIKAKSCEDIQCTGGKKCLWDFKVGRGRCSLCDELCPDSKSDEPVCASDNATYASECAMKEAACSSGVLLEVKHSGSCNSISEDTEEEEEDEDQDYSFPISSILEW
Sequence of Concanavalin-A (Canavalia ensiformis) (P02866 whole entry, looked up): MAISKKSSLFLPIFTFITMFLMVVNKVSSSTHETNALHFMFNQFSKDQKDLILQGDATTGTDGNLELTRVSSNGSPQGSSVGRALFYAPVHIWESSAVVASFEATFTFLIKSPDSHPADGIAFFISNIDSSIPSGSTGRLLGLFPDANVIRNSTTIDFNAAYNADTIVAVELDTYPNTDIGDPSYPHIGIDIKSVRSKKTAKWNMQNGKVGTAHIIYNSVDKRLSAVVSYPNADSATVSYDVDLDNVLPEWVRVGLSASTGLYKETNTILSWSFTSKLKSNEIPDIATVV
Sequence of Fibroblast growth factor 2 (Homo sapiens) (P09038 whole entry, looked up): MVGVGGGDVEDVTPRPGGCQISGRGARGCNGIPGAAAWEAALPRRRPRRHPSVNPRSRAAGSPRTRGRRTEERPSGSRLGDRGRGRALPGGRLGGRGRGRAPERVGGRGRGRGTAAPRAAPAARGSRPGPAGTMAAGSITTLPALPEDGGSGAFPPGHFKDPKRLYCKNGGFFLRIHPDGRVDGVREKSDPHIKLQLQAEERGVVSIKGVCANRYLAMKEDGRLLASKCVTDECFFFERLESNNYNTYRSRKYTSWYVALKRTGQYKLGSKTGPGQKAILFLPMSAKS
Sequence of Albumin (Bos taurus) (P02769 whole entry, looked up): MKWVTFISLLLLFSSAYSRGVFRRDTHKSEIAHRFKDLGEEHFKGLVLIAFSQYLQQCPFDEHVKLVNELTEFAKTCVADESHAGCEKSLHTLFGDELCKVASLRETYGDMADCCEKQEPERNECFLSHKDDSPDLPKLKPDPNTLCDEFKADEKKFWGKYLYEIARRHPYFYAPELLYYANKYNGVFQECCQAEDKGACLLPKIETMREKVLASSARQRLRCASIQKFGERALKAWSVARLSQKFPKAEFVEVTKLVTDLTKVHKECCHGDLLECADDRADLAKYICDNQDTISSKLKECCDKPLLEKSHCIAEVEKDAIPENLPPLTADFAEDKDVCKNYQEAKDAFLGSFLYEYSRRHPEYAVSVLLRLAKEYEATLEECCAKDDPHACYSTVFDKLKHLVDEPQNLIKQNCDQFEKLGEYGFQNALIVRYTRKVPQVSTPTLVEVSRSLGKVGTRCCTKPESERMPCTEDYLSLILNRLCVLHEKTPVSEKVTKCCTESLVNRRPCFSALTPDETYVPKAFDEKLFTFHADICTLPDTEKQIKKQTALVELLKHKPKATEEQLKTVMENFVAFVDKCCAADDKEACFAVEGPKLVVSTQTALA

`COc1ccc(COC(=O)NN=C2C[C@@H](O)[C@@H](O)[C@@H]3[C@@H]4C(=O)N(c5cccc(Oc6ccccc6)c5)C(=O)[C@@H]4CC[C@H]23)cc1`: the composite z-score in the assay with Albumin (Bos taurus) is 0.64; in assay [2], 0.0793; in assay [3], -0.0665; in [4], -0.0831; in assay [5] it was 0.852; in assay [6] it was -0.0241. In addition, the composite z-score with Sam68 (KHDRBS1) is -0.546; in assay [7], -0.636; in [8], 0.433; in assay [9] it was 0.362; in assay [10], -0.476; in assay [11], 0.407. The composite z-score is 0.744 in assay [12]; -0.355 in assay [13]; -0.603 in assay [14]; -0.258 with Lefty1; 0.916 in [16]. The composite Z-score in [1] is -0.626 (inactive). The results for the z-score in assay [15] and in assay [17] were -0.593 and 0.911 (inactive), respectively.
With `O=C(NN=C1C[C@@H](O)[C@@H](O)[C@@H]2[C@@H]3C(=O)N(c4ccc(F)cc4F)C(=O)[C@@H]3CC[C@H]12)OCc1ccccc1`, the composite z-score is 0.87 with Albumin (Bos taurus); 0.11 in assay [2]; -0.0958 in [3]; 0.477 in assay [4]; 0.98 in [5]; -0.27 in assay [6]. Besides, the composite z-score was found to be 0.959 in the assay with Sam68 (KHDRBS1); 0.161 in assay [7]; 0.411 in assay [8]; 0.746 in assay [9]; 0.76 in assay [10]; 0.0097 in assay [11]. Moreover, the composite z-score in assay [12] is 0.501; in assay [13], 0.28; in assay [14] it was 0.0684; in the assay on Lefty1, 0.331; in assay [16] it was 0.114. For the same molecule, the composite Z-score in assay [1] was -0.525 (inactive). The z-score is -0.63 in [15] and 0.934 (inactive) in assay [17].
For the molecule `CCN1C(=O)[C@H]2[C@@H]3C(=CC[C@H]2C1=O)C(=O)[C@H]1O[C@H]1[C@H]3O`, the composite z-score is -0.458 with Albumin (Bos taurus); -0.0258 in assay [2]; -0.0531 in [3]; -0.156 in assay [4]; 0.141 in assay [5]; 0.426 in [6]. For the same molecule, the composite z-score with Sam68 (KHDRBS1) was 0.657; in assay [7], 1.21; in assay [8], 0.725; in [9], 1.21; in assay [10], 0.491; in assay [11], -0.204. Besides, the composite z-score is 0.185 in assay [12]; 1.21 in [13]; 1.42 in assay [14]; 1.39 in the assay on Lefty1; 0.207 in assay [16]. Further, the composite Z-score in assay [1] was -0.192 (inactive). Further, the z-score was -0.923 in assay [15] and -0.415 (inactive) in assay [17].
In the case of `COC(=O)[C@@H]1CC[C@H](C)[C@@H](c2ccc(C)cc2)N1C(=O)c1ccc(C=NOC[C@H]2O[C@H](c3ccccc3)C=C[C@@H]2Oc2ccc(OC)cc2)cc1`, the composite z-score with Albumin (Bos taurus) was 0.312; in assay [2] it was 0.0257; in [3], -0.161; in assay [4], -0.145; in assay [5] it was -0.336; in assay [6], -0.192. Also, the composite z-score is 0.233 in the assay on Sam68 (KHDRBS1); 0.692 in [7]; 0.45 in [8]; -0.585 in assay [9]; -0.274 in [10]; -0.0204 in assay [11]. The composite z-score in assay [12] was -0.324; in [13] it was 0.222; in assay [14], 0.174; in the assay on Lefty1, 0.244; in assay [16], 0.172. The composite Z-score in assay [1] is -0.496 (inactive). Also, the z-score was -0.351 in [15] and 1.18 (inactive) in [17].
Consider `C=CC[C@@H]1C=C[C@H](ON=CC[C@@H]2C=C[C@H](OC(C)=O)[C@@H](COC(C)=O)O2)[C@@H](CO)O1`, for which the composite z-score with Albumin (Bos taurus) was found to be 0.0919; in assay [2] it was 0.164; in [3], 0.0219; in [4], 0.197; in [5], 0.312; in assay [6], 0.0839. Besides, the composite z-score with Sam68 (KHDRBS1) is 1.29; in assay [7], 0.441; in assay [8] it was 0.823; in assay [9], 1.37; in assay [10], 0.915; in [11], -0.0825. Besides, the composite z-score in assay [12] is 0.991; in assay [13], 0.538; in [14] it was 0.945; in the assay on Lefty1, 0.918; in [16], 0.566. In addition, in [1], the composite Z-score was -0.0027 (inactive). Also, the figures for the z-score in assay [15] and in assay [17] were -0.0536 and 0.328 (inactive), respectively.
